From PubChem
Hsp70 activator – transcriptional activators of Hsp70. 0.04% of 200,000 active. activation, % at 10 µM. AID 1203. HeLa Hsp70 promoter luciferase reporter, luminescence; scaled: vehicle 0, proteasome-inhibitor control 100%;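 active means activation above the mean across all tested compounds plus 3 SD, cutoff set per campaign, cut at about 5.5% in these data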;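 further: 100% = MG132 at 30 µM as the positive control and 0% = DMSO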
S1P4 antagonist – antagonists of human S1P4 receptor | O95977 | S1P4-expressing cells, antagonist mode, reporter read-out | inhibition, % at 4.98 µM | 0.26% of 220,000 active; in the data active means inhibition above about 29%;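 further: 0% = wells stimulated with agonist and 100% = vehicle wells without agonist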
Target sequence (O95977 whole entry, looked up): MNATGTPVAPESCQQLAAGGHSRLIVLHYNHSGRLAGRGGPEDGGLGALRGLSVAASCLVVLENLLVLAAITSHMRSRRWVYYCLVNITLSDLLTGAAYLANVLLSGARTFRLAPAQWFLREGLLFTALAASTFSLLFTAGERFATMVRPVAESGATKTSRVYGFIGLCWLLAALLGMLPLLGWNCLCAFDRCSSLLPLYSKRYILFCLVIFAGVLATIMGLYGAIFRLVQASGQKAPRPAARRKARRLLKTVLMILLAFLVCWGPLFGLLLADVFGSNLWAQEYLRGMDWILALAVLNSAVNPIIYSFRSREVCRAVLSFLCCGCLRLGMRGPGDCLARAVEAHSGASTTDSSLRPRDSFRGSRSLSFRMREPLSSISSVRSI
HSF1 activator – increases HSF-1 driven luciferase reporter signal; NIH3T3-HGL HSF-1 luciferase reporter, MG132, 8 h; 100% = twice DMSO control signal; activation, % at 9 µM; 1.7% of 300,000 active;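 active means mean replicate activation of at least 50% with a set share of replicates each reaching 50%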;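 further: 0% = median of the neutral control wells and 100% = twice that signal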
HSF1 inh – HSF1 inhibition. 0.77% of 300,000 active. AID 2098. NIH3T3-HGL HSE-luciferase, MG132-induced, luminescence 8 h; active compounds read low. activity change, negative = inhibition, % at 7.5 µM (by protocol);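 active means more than half of replicate wells show activity change below -50%, luminescence cut by over half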;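 further: luciferase reports HSF-1 transcriptional activity via heat shock element; 0% = median of DMSO wells and -100% = zero luminescence signal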
S1P3 antag – blocks the human S1P3 receptor | CHO S1P3 NFAT-BLA reporter, FRET fluorescence, antagonist mode | inhibition, % at 4.98 µM | 0.27% of 170,000 active | AID 485;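 active means inhibition above the plate cutoff, the mean inhibition of test wells on that plate plus 3 SD, cut at about 28% in these data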;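 further: cells challenged with S1P at its EC80 of 0.8 µM; blue over green emission ratio from cleaved BLA substrate after 4 h stimulation; 0% = S1P-stimulated wells and 100% = unstimulated DMSO-only wells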
S1P4 ag – agonists of human S1P4 receptor; O95977; S1P4-expressing cell line, agonist reporter assay; activation, % at 4.98 µM; 0.35% of 220,000 active; in the data active means activation above about 11%;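 further: 0% = DMSO vehicle and 100% = reference agonist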
Active calls of the source: *; nt = no result shown. In the library only some 2.9% were active in any assay of this set; here they are far more common.

SMILES	Hsp70 activator	S1P4 antagonist	HSF1 activator	HSF1 inh	S1P3 antag	S1P4 ag
CCN(CC)c1ccc(C(=O)Nc2cccc(F)c2)cc1	0	6	61*	27	32	-5
Nc1nnc(/C=C/c2ccccc2Cl)s1	nt	2	70*	35	0	0
COc1ccc(-n2nc(C#N)c(Cl)cc2=O)cc1	0	30*	nt	nt	-2	-5
Cc1cc(C)cc(NC(=O)CS(=O)(=O)c2cccc3nsnc23)c1	nt	nt	-16	4	nt	nt
CCCc1nc2ccc(NC(=O)c3cccs3)cc2c(=O)n1Cc1ccccc1Cl	0	-15	61*	19	6	1
COc1ccccc1NC1=C(Cl)C(=O)N(c2ccccc2)C1=O	0	1	-1	-7	4	1
COc1ccc(CNC(=O)c2nc(S(=O)(=O)Cc3ccccc3)ncc2Cl)cc1	nt	nt	248*	227	nt	nt
Cc1oc(-c2cccc(C(F)(F)F)c2)nc1CN1CCOCC1	-1	22	nt	nt	-7	1
Cc1cccc(/C=N/NC(=O)CN2CCCCCCC2)c1	0	-2	-82	-76*	17	1
Cc1cc(C)c(O)c(-c2n[nH]c3c2C(c2cccc(O)c2)N(Cc2ccco2)C3=O)c1 (stereo not given)	nt	4	48	33	22	-1
O=[N+]([O-])c1ccc(-c2cn3ccccc3n2)cc1	nt	nt	9	-2	nt	nt
COc1ccccc1-c1nc(S(=O)(=O)c2ccccc2)c(N2CCCCC2)o1	nt	nt	52*	50	nt	nt
Clc1cccc(/C=N/N2CCN(Cc3ccccc3)CC2)c1	nt	nt	27	20	nt	nt
Cc1ccnc(N2CCCC(C(=O)NCc3cccs3)C2)n1 (stereo not given)	1	-11	-72	-66*	nt	0
O=C(O)CCn1[nH]c(=O)ccc1=O	0	5	58*	12	-23	-1
Nn1c(COc2ccc(Cl)cc2)nc2ccccc2c1=O	0	-26	86*	40	-10	0
COc1cc(Cl)ccc1OCc1cc(C(=O)N2C[C@H]3CC[C@H]2C3)no1	nt	nt	47	16	nt	nt
Cc1cc(=O)n2[nH]c(SCc3ccccc3Cl)nc2n1	nt	nt	32	0	nt	nt
CCn1c(CN2CCOCC2)nnc1SCC(=O)Nc1ccccc1Cl	nt	nt	-9	0	nt	nt
COc1ccc(NC(=O)CN(C)C(=O)CCCSc2nc3ccccc3[nH]2)cc1	nt	nt	8	-1	nt	nt
Cc1ccccc1NS(=O)(=O)c1cc(C(N)=O)ccc1C	0	3	5	0	24	1
COc1ccc(/C=N/Nc2nc3ccccc3[nH]2)c(OC)c1OC	nt	4	108*	110	-2	-1
Cn1c(CCN2CCCCC2)nc2cc(NS(=O)(=O)c3ccc(Cl)cc3)ccc21	nt	nt	62*	24	-51	nt
Cc1cc(OCc2cc(C(=O)N(C)C3CCOC3)no2)cc(C)c1Cl (stereo not given)	nt	nt	64*	48	nt	nt
CCc1cc2c(=O)c(-c3ccc4c(c3)OCCO4)coc2c(CN2CCCCC2C)c1O (stereo not given)	0	5	2	4	-2	0
SMILES	Hsp70 activator	S1P4 antagonist	HSF1 activator	HSF1 inh	S1P3 antag	S1P4 ag
c1ccc(-c2nn[nH]n2)cc1	nt	-16	-5	-7	3	3
CCN1N=C(C)C=C(c2ccccc2)n2c1nc1ccccc12	nt	-10	1	1	6	0
COc1ccc(N2C(=O)CC(Sc3nnnn3-c3ccc(F)cc3)C2=O)cc1 (stereo not given)	0	-4	70*	40	-10	-2
O=C(CCNS(=O)(=O)c1ccc(Cl)cc1)N1CCOCC1	nt	nt	0	-1	nt	nt
Cc1ccc(N2C(=O)NC(NS(=O)(=O)c3ccc(C)cc3)(C(F)(F)F)C2=O)cc1 (stereo not given)	nt	nt	-3	7	nt	nt
O=C(CCCCn1c(=O)[nH]c2ccsc2c1=O)NCc1cccnc1	0	-16	-68	-56*	nt	4
